Results: ChEMBL document CHEMBL1201862, “PubChem BioAssay data set” (2004)
In all, about 400,000 compounds went through this assay and about 2,100 (0.53%) were called active. Inconclusive results (about 14%) are left out. This is one part of a sample in which actives are shown more often than they occur. No rule for the calls is given here.

Each compound was assayed against Ataxin-2 (Homo sapiens) (UniProt Q99700) (assay: qHTS for Inhibitors of ATXN expression.).
Sequence of Ataxin-2 (Homo sapiens) (Q99700 whole entry): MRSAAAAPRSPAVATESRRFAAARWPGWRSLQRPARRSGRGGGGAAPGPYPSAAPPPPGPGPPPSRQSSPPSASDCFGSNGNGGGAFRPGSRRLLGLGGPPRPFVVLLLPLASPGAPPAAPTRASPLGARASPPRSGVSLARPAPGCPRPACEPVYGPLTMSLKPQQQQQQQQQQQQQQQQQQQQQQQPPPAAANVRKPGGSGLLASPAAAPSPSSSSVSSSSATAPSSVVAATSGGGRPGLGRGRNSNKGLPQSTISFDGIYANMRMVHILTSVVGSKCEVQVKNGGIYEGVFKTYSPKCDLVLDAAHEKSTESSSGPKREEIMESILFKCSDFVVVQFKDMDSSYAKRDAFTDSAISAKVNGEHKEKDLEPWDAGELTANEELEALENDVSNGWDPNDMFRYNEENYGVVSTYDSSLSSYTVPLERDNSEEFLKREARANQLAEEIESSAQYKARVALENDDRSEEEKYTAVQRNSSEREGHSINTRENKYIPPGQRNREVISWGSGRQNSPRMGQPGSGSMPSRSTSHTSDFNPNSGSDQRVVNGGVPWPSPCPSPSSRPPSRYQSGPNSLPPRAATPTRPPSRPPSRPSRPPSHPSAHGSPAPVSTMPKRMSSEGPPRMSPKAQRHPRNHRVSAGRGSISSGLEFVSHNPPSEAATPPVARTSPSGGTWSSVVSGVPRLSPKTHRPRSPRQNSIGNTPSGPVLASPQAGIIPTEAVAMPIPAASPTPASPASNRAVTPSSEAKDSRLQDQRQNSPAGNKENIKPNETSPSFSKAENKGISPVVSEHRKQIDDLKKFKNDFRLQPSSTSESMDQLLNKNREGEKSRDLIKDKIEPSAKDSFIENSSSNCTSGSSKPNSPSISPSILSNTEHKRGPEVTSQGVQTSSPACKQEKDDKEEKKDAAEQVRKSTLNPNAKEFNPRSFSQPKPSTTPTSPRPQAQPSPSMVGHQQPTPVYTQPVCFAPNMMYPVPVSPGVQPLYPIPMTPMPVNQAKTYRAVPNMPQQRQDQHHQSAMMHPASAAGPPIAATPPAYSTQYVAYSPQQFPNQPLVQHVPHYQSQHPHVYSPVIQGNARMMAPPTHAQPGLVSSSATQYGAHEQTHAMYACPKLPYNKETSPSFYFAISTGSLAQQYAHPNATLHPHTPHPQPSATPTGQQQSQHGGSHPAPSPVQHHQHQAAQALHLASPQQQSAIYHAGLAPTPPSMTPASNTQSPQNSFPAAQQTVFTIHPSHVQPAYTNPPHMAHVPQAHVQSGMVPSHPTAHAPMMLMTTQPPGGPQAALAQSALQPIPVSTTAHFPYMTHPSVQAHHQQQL
Format: functional
With `Oc1ccc(C2C=C(c3ccc(F)cc3)Nc3ncnn32)cc1` (stereo not drawn) the Potency was “inactive”.
With `COc1cc(CNCCN2CCOCC2)ccc1OCc1ccc(Cl)cc1Cl` the Potency was 25.1 µM (active).
In the case of `COc1ccc(S(=O)(=O)N(CC(=O)NCc2ccccc2)c2ccc(C)cc2)cc1OC`, the Potency is reported as 35.5 µM (active).
In the case of `CCCCc1c(-c2ccccc2F)ncn1CCc1ccccc1OC`, the Potency is reported as 31.6 µM (active).
`COc1ccccc1NC(=O)c1sc2nc(Cc3ccccc3)cc(C(F)(F)F)c2c1N` was tested, and the Potency was “inactive”.
For `Cc1ccc(-c2nn(-c3ccccc3)cc2/C=C(\C#N)c2cccc(C#N)c2)o1`, the Potency was “inactive”.
For `Nc1ccc(OC(=O)Nc2ccc(O)cc2)cc1`, the Potency was “inactive”.
`Cc1cc(C)nc(Sc2ncnc(N)c2[N+](=O)[O-])n1` was tested, and the Potency was 16.8 µM (active).
For `CC(=O)c1ccc(OCC(=O)OC(C)C(=O)NC2CCCCC2)cc1` (stereo not drawn), the Potency was “inactive”.
`COc1cc(C(=O)OCc2ccc(C)cc2)cc(NC(=O)c2cccs2)c1OC` was tested, and the Potency was “inactive”.
With `CC(C)Nc1ccc(Nc2ccnc3cc4ccccc4cc23)cc1` the Potency was 31.6 µM (active).
For `COc1ccccc1-c1cc(C(F)(F)F)nc(S(=O)(=O)CCCC(=O)N2CCCCC2C)n1` (stereo not drawn), the Potency was 39.8 µM (active).
`O=C(CSC1=NCCN1)NC(c1ccccc1)c1ccccc1` was tested, and the Potency was “inactive”.
For `COc1ccc(C2CC(c3ccccc3)=NN2C(=O)c2ccc(Cl)c([N+](=O)[O-])c2)cc1` (stereo not drawn), the Potency was 31.6 µM (active).
In the case of `CC(=O)Nc1nc2n(n1)C(c1ccccc1)C=C(c1ccccc1)N2` (stereo not drawn), the Potency is reported as “inactive”.
In the case of `CC1C(=O)N(Cc2cn(CCC3OCCO3)nn2)CCS(=O)(=O)N1Cc1ccc(-c2ccc(Cl)c(Cl)c2)cc1` (stereo not drawn), the Potency is reported as 31.6 µM (active).
With `CC(C)(C)c1ccc(OCC(=O)Nc2cccc(S(=O)(=O)NC3=NCCCCC3)c2)cc1` the Potency was “inactive”.
`COC(=O)c1ccc(C(=O)N(CCN(C)C)c2nc3c(Cl)cccc3s2)cc1` was tested, and the Potency was “inactive”.
With `COc1ccc(-n2cc(C(=O)c3ccccc3O)cn2)cc1` the Potency was “inactive”.
`O=C(Nc1cccc(S(=O)(=O)N2CCCCC2)c1)c1ccc(OCC2CCCO2)cc1` (stereo not drawn) was tested, and the Potency was “inactive”.
`O=C(COC(=O)c1cc(S(=O)(=O)N2CCCC2)ccc1O)NCCc1ccccc1` was tested, and the Potency was “inactive”.
With `Cc1c(N(C(=O)Cc2cccs2)C2(C(=O)NC3CCCC3)CCCCC2)c(=O)n(-c2ccccc2)n1C` the Potency was “inactive”.
With `CCN(CC)c1ccc2cc(-c3nc(-c4ccc(OC)cc4)cs3)c(=O)oc2c1` the Potency was “inactive”.
`Brc1ccccc1-c1nnc(SCc2nc3ccccc3s2)o1` was tested, and the Potency was “inactive”.
With `Cc1cccn2c(=O)c3cc(S(=O)(=O)c4ccc(F)cc4)c(=N)n(Cc4ccco4)c3nc12` the Potency was “inactive”.
`COc1ccccc1[C@@H]1C(c2ccc(F)cc2)=NN(c2ccccc2)[C@H]1C(=O)N1CCOC1=O` was tested, and the Potency was “inactive”.
In the case of `COc1cc(/C=C/C=C2/CC/C(=C/C=C/c3ccc(O)c(OC)c3)C2=O)ccc1O`, the Potency is reported as 13.4 µM (active).
With `CC1(C)OC(=O)C(/C=N\Nc2c(Cl)cc(Cl)cc2Cl)=C(O)O1` the Potency was “inactive”.
`Cc1ccc(-n2[nH]c(C)c(/C=N/Nc3ccc([N+](=O)[O-])cc3[N+](=O)[O-])c2=O)cc1` was tested, and the Potency was 14.1 µM (active).
`Nc1c(C(=O)C2CC2)sc2nc(-c3ccccc3)cc(C(F)(F)F)c12` was tested, and the Potency was “inactive”.
With `C=Cc1ccc(Cn2c(C(=O)O)c(CNCc3cccs3)c3ccc(C)cc32)cc1` the Potency was 25.1 µM (active).
With `O=C(O)CCNc1nc(-c2ccccc2)c2cc(Br)ccc2n1` the Potency was “inactive”.
For `CN1CCc2ccc(NC(=O)c3ccc(C(F)(F)F)cc3)cc2C1`, the Potency was “inactive”.
In the case of `COc1ccc(C(=O)N2CCNC(=O)C2CC(=O)Nc2ccc(C)cc2)cc1` (stereo not drawn), the Potency is reported as “inactive”.
`Cc1cc(NC2CCCCC2)n2c(n1)nc1ccccc12` was tested, and the Potency was “inactive”.
With `CN(C)CCN(C(=O)C1CCCCC1)c1nc2cc3c(cc2s1)OCCO3` the Potency was “inactive”.
`c1ccc(-c2nc(N3CCCCC3)nc3ccccc23)cc1` was tested, and the Potency was “inactive”.
For `N=C(NOC(=O)CCCOc1ccccc1)c1cccc(Br)c1`, the Potency was “inactive”.
`O=C(O)c1cc(-c2ccc(/C=C3\NC(=O)N(c4ccc(Cl)cc4)C3=O)o2)ccc1Cl` was tested, and the Potency was “inactive”.
For `O=[N+]([O-])c1ccc(S(=O)(=O)NCCc2cn3ccccc3n2)cc1`, the Potency was “inactive”.
For `Cc1c(O)c(CN2CCCCC2)cc2c3c(c(=O)oc12)CCC3`, the Potency was “inactive”.
`OCCCc1nc2n(n1)C(c1cccc(Cl)c1)C=C(c1ccccc1)N2` (stereo not drawn) was tested, and the Potency was “inactive”.
With `CC(C)Cc1ccc(C(C)/C=C2/CCC(CN3CCCCC3)C2=O)cc1` (stereo not drawn) the Potency was 35.5 µM (active).
`CCc1cc(=O)oc2cc3occ(-c4ccc(OC)c(F)c4)c3cc12` was tested, and the Potency was 22.4 µM (active).
In the case of `CC(C)(NC(=O)c1cc(Cl)c2ccccc2c1O)C(=O)O`, the Potency is reported as “inactive”.
`CCOC(=O)CNS(=O)(=O)c1ccc2c3c(cccc13)C(=O)N2CC` was tested, and the Potency was “inactive”.
`CCOC(=O)c1cc2c(=O)n3ccccc3nc2n(CC2CCCO2)/c1=N\C(=O)c1ccccc1OCC` (stereo not drawn) was tested, and the Potency was “inactive”.
`CS(=O)(=O)c1ccc(C(=O)NCCN2C(=O)S/C(=C\c3cccnc3)C2=O)cc1[N+](=O)[O-]` was tested, and the Potency was 11.2 µM (active).
In the case of `COc1ccc(-c2cc(C(=O)Nc3ccc(S(=O)(=O)Nc4onc(C)c4C)cc3)c3ccccc3n2)cc1`, the Potency is reported as “inactive”.
In the case of `O=C(CSc1nnc2ccc(-c3ccccn3)nn12)Nc1cccc(F)c1`, the Potency is reported as “inactive”.
For `CCS(=O)(=O)c1ccc2oc(SCC(=O)NCCc3ccccc3)nc2c1`, the Potency was “inactive”.
For `CCO[C@H]1OC(C(=O)N2CCN(Cc3ccc4c(c3)OCO4)CC2)=C[C@@H](c2ccc(C(F)(F)F)cc2)[C@@H]1CCCO`, the Potency was 35.5 µM (active).
With `CC(=O)c1ccc(OCc2cc(C(=O)N3CCC(c4ccncc4)CC3)no2)cc1` the Potency was “inactive”.
For `Cc1cc(S(=O)(=O)NC2CC(C)(C)NC(C)(C)C2)c(Cl)cc1Cl`, the Potency was “inactive”.
`CCS(=O)(=O)c1ccc(N=Nc2ccc(O)c3ncccc23)c(OC)c1` was tested, and the Potency was 25.1 µM (active).
With `COCC(C)n1c(SCc2cc(=O)n3cc(C)ccc3n2)nc2ccccc2c1=O` (stereo not drawn) the Potency was “inactive”.
In the case of `O=C(N/N=C/c1ccc(-c2ccc([N+](=O)[O-])cc2)o1)c1cccnc1`, the Potency is reported as “inactive”.
For `O=C(Nc1ccc(F)cc1F)c1cc(Cl)sc1Cl`, the Potency was “inactive”.
For `CC(=O)N1c2ccc(S(=O)(=O)NCCC(=O)Nc3ccc(Cl)cc3)cc2CC1C` (stereo not drawn), the Potency was “inactive”.
In the case of `Cc1cccc2c3c([nH]c12)CCNC3`, the Potency is reported as “inactive”.
For `CCN(CCNCC(O)COc1ccccc1C(C)C)c1cccc(C)c1` (stereo not drawn), the Potency was 39.8 µM (active).
In the case of `COc1ccc(Oc2ccc(/C=C/C(=O)c3ccc(O)cc3)cc2[N+](=O)[O-])cc1`, the Potency is reported as 28.2 µM (active).
In the case of `CCN1CCN(c2cc(C)c3cc(NC(=O)c4cc(Br)ccc4Cl)ccc3n2)CC1`, the Potency is reported as 31.6 µM (active).
